Results from PubChem BioAssay AID2061322 (National Center for Advancing Translational Sciences (NCATS), 2025).
Results filed as inconclusive are left out. The source made the active and inactive calls. The call rests on the fitted dose curve; in most records, active means well fitted inhibition curve with a large enough effect; inconclusive means small, poorly fitted or top-dose-only effect; inactive means flat fitted curve, though single readings scatter.

Test: Identification of antibody-drug conjugate (ADC) payloads which are substrates of ATP-binding cassette drug efflux transporters: ABCG2-HEK293-R5 cell line with Ko143
Conditions: ABCG2-HEK293-R5 with Ko143, CellTiter-Glo viability, 48 h
Excerpt: Antibody-drug conjugates (ADCs) feature an antibody recognizing a specific protein joined to a potent toxic payload. Numerous antibody-drug conjugates have received FDA approval; however, clinical resistance arises. Resistance mechanisms include decreased expression or mutation of the antibody target, impaired payload release, or increased expression of ATP-binding cassette (ABC) efflux transporters associated with multidrug resistance. We therefore sought to characterize the interaction of ABC multidrug transporters with ADC payloads. We performed a high-throughput screen with 27 common ADC payloads using cells lines expressing ABC transporters P-glycoprotein (P-gp, encoded by ABCB1) or ABCG2 (encoded by ABCG2). Confirmatory assays were also performed using cells transfected to express P-gp, ABCG2, or MRP1 (encoded by ABCC1). Several commonly used ADC payloads were substrates of P-gp, including calicheamicin gamma1, monomethyl auristatin E, DM1, and DM4. All the pyrrolobenzodiazepines tested - SJG136, SGD-1882, SG2057, and SG3199 - were substrates of P-gp, ABCG2, and MRP1. […] These findings highlight the risk of transporter-mediated resistance with certain ADC payloads and underscore the importance of selecting payloads that evade ABC transporter recognition in future ADC development.
HEK-293 cells were transfected with empty vector (pcDNA) or vector containing the human ABCB1 (MDR-19), ABCG2 (R-5), or ABCC1 gene (MRP1) and were maintained in EMEM with 2 mg/mL G418 added to maintain transporter expression. The HeLa derivative KB-3-1 and the P-gp overexpressing KB-8-5-11 subline were maintained in DMEM; KB-8-5-11 additionally received 100 ng/mL colchicine. H460 parental cells were obtained from the Division of Cancer Treatment and Diagnosis Tumor Repository, National Cancer Institute at Frederick, MD and were cultured in RPMI. The ABCG2 expressing subline H460 MX20 was generated by selecting H460 cells in 20 nM mitoxantrone. Media in all cases was supplemented with 10% FBS and 1% penicillin-streptomycin. […]
With `CC[C@H](C)[C@@H]([C@@H](CC(=O)N1CCC[C@H]1[C@H](OC)[C@@H](C)C(=O)N[C@H](C)[C@@H](O)c1ccccc1)OC)N(C)C(=O)[C@@H](NC(=O)[C@H](C(C)C)N(C)C)C(C)C` the Potency was 16.9 nM (active).
For `COc1cc2cc(c1Cl)N(C)C(=O)C[C@H](OC(=O)[C@H](C)N(C)C(=O)CCC(C)(C)S)[C@]1(C)OC1[C@H](C)C1C[C@@](O)(NC(=O)O1)[C@H](OC)/C=C/C=C(\C)C2` (stereo partly drawn), the Potency was 1.7 nM (active).
In the case of `COc1cc2cc(C(=O)N3C[C@@H](CCl)c4c3cc(O)c3ccccc43)[nH]c2c(OC)c1OC`, the Potency was 15 nM (active).
